Rows were chosen to be rich in hits. Some 19% of all compounds tested hit in one or more screens of this group.
Giardia kill: kills Giardia lamblia | AID 540267 | Giardia lamblia trophozoite viability | hit rate 0.15% among 340,000 | activity change, % at 7.66 µM, hits read low; in the data active = activity change below about -80%; inconclusive = between about -30% and that limit;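 note: parasites exposed to compound for two days anaerobically before the ATP read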
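Trophozoites 100 cells/well + cpd; 48 hrs, 37 deg C, anaerobic. ATPLite 1-Step added, 15-30 min RT, luminescence read (ATP-based viability).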
ELG1 DNA repair: blocks ELG1-dependent DNA repair in HEK293T cells. AID 504467. HEK293T ELG1-luciferase reporter, luminescence, 16 h; DNA damage induced by 5-fluorouridine. hit rate 2.3% among 330,000. Potency, µM (titrated, usually from 46.1 µM), inactives show top-dose activity change, negative = inhibition, actives largely listed as inhibitors; note: potency is the fitted concentration of half-maximal effect; nearly all actives have a fitted effect of over 55% in size
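Luminescence from the luciferase reporter, measured 30 min after ONE-Glo reagent at room temperature, was the read-out. Beforehand, 2,000 cells per well were exposed for 16 hr at 37 °C to 5-fluorouridine together with compound or vehicle.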
TDP1 cell noCPT: qHTS for Inhibitors of human tyrosyl-DNA phosphodiesterase 1 (TDP1): qHTS in cells in absence of CPT; DT40 Tdp1-/- hTDP1 cells, no CPT, ATP luminescence, 48 h; Potency, µM (doses to about 46.2 µM), without a hit: top-dose activity change, negative = growth inhibition, hits mostly inhibitors; hit rate 15% among 420,000; note: potency is the fitted concentration of half-maximal effect; nearly all actives have a fitted effect of over 55% in size
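Camptothecin absent (DMSO only). Human TDP1-complemented DT40 knockout cells, 400 cells/well, 37 °C for minimum 48 hr; ATP measured via CellTiter-Glo, 30 min dark incubation, luminescence.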
TDP1 inh: inhibitors of human tyrosyl-DNA phosphodiesterase TDP1. Q9NUW8. recombinant TDP1, AlphaScreen DNA substrate cleavage. Potency, µM (titrated, usually from 130 µM), for inactives: top-dose activity change, negative = inhibition, hits mostly inhibitors. hit rate 0.28% among 350,000; note: potency is the fitted concentration of half-maximal effect; nearly all actives have a fitted effect of over 40% in size
Target sequence (Q9NUW8 whole entry, looked up): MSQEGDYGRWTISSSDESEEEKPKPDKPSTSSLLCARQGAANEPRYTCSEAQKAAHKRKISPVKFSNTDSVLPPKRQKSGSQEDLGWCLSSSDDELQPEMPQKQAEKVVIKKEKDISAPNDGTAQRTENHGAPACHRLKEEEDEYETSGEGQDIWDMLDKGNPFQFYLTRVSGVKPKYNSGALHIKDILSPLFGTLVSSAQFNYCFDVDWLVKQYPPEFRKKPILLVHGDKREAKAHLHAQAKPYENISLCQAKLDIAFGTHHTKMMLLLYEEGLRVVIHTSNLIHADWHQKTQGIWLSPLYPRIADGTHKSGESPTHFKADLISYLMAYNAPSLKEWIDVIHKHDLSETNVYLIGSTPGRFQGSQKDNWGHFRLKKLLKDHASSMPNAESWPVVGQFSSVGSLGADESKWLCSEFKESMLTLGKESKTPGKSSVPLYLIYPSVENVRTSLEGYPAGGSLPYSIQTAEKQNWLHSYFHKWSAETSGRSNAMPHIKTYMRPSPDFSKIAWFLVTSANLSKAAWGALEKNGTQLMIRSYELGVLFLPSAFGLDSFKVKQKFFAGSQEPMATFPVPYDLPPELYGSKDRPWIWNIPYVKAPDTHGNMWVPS
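Compounds were preincubated with Tdp1 (1 nM final) for 15 min at room temperature before substrate (15 nM final) started a 5 min reaction; beads (10 ug/ml final) were then added for 10 min before AlphaScreen detection.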
IL1B secr inh: inhibitors of inflammasome signaling (IL-1 beta secretion); AID 743279; activity change, % at 57.5 µM; hit rate 4.7% among 360,000; THP-1 LPS/ATP IL-1B secretion, AlphaLISA, 16 h; active compounds read low; in the data active = activity change below about -50%; inconclusive = mostly about -30% to -49%
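THP-1 cells pretreated 1 hr with compounds (up to 57.5 uM final), then stimulated with LPS (250 ng/mL final) plus ATP (1.25 mM final); secreted IL-1B measured by AlphaLISA after 16 hr, decreased signal indicating inhibition.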
TDP1 cell CPT: DT40-hTDP1 cell growth loss with CPT; chicken DT40 Tdp1-/-;hTDP1 cells + 20 nM CPT, ATP luminescence, 48 h; Potency, µM (series often up to 46.2 µM), for the others: top-dose activity change, negative = growth inhibition, usual class: inhibitors; hit rate 12% among 420,000; AID 686979; note: potency is the fitted concentration of half-maximal effect; nearly all actives have a fitted effect of over 55% in size
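Chicken DT40 Tdp1-/- cells complemented with human TDP1, 400 cells/well, exposed to compounds plus 20 nM camptothecin for at least 48 h at 37 C; viability read as ATP content by CellTiter-Glo luminescence.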
* hit, by the source's call. Unless noted, calls come from the whole dose curve; as a rule, active = well fitted curve in the direction sought with a large enough effect; inconclusive = small, poorly fitted or top-dose-only effect, or another doubt; inactive = no such curve, though single readings can be large; an effect the other way counts as inactive or inconclusive. % is set by controls: 0 for no effect and ±100 for the full control effect.

Results for CC(C)(C)OC(=O)N1CCC(c2c(C(=O)NCCN3CCOCC3)cnn2-c2ccccc2)CC1 ?
TDP1 cell noCPT: 5.8µM*; TDP1 inh: -2.1%; TDP1 cell CPT: 5.8µM*

How did COC(=O)c1ccccc1NC(=O)C1CCC(=O)N1S(=O)(=O)c1ccc(C)cc1 (stereo unspecified) do in these assays?
Giardia kill: -7.7; ELG1 DNA repair: -12.4%; TDP1 cell noCPT: -5.3%; TDP1 inh: 1.9%; IL1B secr inh: 0.0; TDP1 cell CPT: -3.1%

How did COCCOC(=O)c1c(NC(=O)COC(=O)c2ccc(C)o2)sc(C(N)=O)c1C do in these assays?
Giardia kill: 1.4; ELG1 DNA repair: inconclusive; TDP1 cell noCPT: inconclusive; TDP1 inh: -13.3%; IL1B secr inh: 10.1; TDP1 cell CPT: inconclusive

Results for CCOC(=O)c1cnc2cc(F)c(F)cc2c1Nc1ccccc1O ?
TDP1 inh: 5.8%

Results for CN1CCCC(C)(C(=O)Nc2ccc3scnc3c2)C1 (stereo unspecified) ?
TDP1 cell noCPT: 0.6%; IL1B secr inh: 46.5; TDP1 cell CPT: 0.6%

What do the screens show for `O=C(NCc1ccco1)c1cc([N+](=O)[O-])ccc1N1CCCCC1`?
Giardia kill: -18.0; ELG1 DNA repair: inconclusive; TDP1 cell noCPT: inconclusive; TDP1 inh: -5.1%; IL1B secr inh: -16.6; TDP1 cell CPT: 16.4µM*

How did CCc1nc2c(OCc3ccc(C#N)cc3)cccn2c1N(C)C(=O)C(C)C do in these assays?
TDP1 cell noCPT: inconclusive; IL1B secr inh: -16.6; TDP1 cell CPT: inconclusive

Results for CCCC1=Nc2cc(C(=O)NCCCN3CCN(C)CC3)ccc2Sc2ccccc21 ?
Giardia kill: 27.5; ELG1 DNA repair: -2.0%; TDP1 cell noCPT: inconclusive; TDP1 inh: 5.6%; IL1B secr inh: -8.0; TDP1 cell CPT: inconclusive

Results for COc1ccccc1N1CCN(C(=O)CCCn2c(=O)[nH]c3ccsc3c2=O)CC1 ?
Giardia kill: -15.8; ELG1 DNA repair: -17.2%; TDP1 cell noCPT: inconclusive; TDP1 inh: 6.5%; IL1B secr inh: -17.5; TDP1 cell CPT: -18.8%

Results for NC(N)=N/N=C/c1ccc(Cl)cc1Cl ?
Giardia kill: 0.0; ELG1 DNA repair: -2.5%; TDP1 cell noCPT: 23.1µM*; TDP1 inh: 0.0%; IL1B secr inh: -99.3*; TDP1 cell CPT: 16.4µM*

How did CCC(Sc1nc2ncccc2o1)C(=O)Nc1ccc(OC)c(OC)c1 (stereo unspecified) do in these assays?
TDP1 cell noCPT: -15.0%; TDP1 inh: -1.9%; TDP1 cell CPT: 4.6%

Results for O=C(Nc1ccc2c(c1)OCCO2)c1ccccc1Cl ?
TDP1 cell noCPT: -23.4%; IL1B secr inh: -5.5; TDP1 cell CPT: -5.7%

Results for O=C1c2[nH]nc(-c3ccccc3O)c2C(c2cccc(Cl)c2)N1CC1CCCO1 (stereo unspecified) ?
Giardia kill: 1.6; ELG1 DNA repair: inconclusive; TDP1 cell noCPT: 18.4µM*; TDP1 inh: 8.0%; IL1B secr inh: -9.5; TDP1 cell CPT: inconclusive

How did COc1ccc(CC2(CO)CCN(S(=O)(=O)c3sccc3C)CC2)cc1 do in these assays?
Giardia kill: -19.5; ELG1 DNA repair: 18.3µM*; TDP1 cell noCPT: inconclusive; TDP1 inh: 3.6%; IL1B secr inh: 12.8; TDP1 cell CPT: 25.9µM*

Results for CCCCOc1ccc(CSCCN=C(N)N)cc1 ?
Giardia kill: -3.2; ELG1 DNA repair: inconclusive; TDP1 cell noCPT: 4.61µM*; TDP1 inh: -5.1%; IL1B secr inh: -80.6*; TDP1 cell CPT: inconclusive

How did Cc1ccc(C)c(NC(=O)C(Cc2ccccc2)n2cccc2)c1 (stereo unspecified) do in these assays?
TDP1 cell noCPT: 16.4µM*; TDP1 inh: 5.9%; TDP1 cell CPT: inconclusive

How did N#Cc1ccccc1S(=O)(=O)N1CCN(Cc2cc3c(cc2Br)OCCO3)CC1 do in these assays?
TDP1 cell noCPT: inconclusive; IL1B secr inh: -1.0; TDP1 cell CPT: 16.4µM*

How did COc1cc(CN(C)CC2CCCN(CCc3ccccc3F)C2)cc(Cl)c1OC (stereo unspecified) do in these assays?
Giardia kill: 14.0; ELG1 DNA repair: -10.1%; TDP1 cell noCPT: 25.9µM*; TDP1 inh: -14.5%; IL1B secr inh: -83.8*; TDP1 cell CPT: inconclusive

How did CC1(C)C2CCC(CN=C(N)CSS(=O)(=O)O)C1C2 (stereo unspecified) do in these assays?
TDP1 cell noCPT: inconclusive; IL1B secr inh: -57.5*; TDP1 cell CPT: inconclusive

What do the screens show for `COc1ccc(C)cc1NC(=O)C1CCCN(S(=O)(=O)c2ccc3c(c2)oc(=O)n3C)C1` (stereo unspecified)?
TDP1 cell noCPT: inconclusive; TDP1 inh: 3.8%; TDP1 cell CPT: -12.5%

How did Cc1cccc(N2CCN(C(=O)Cn3cnc4sc(C)c(S(=O)(=O)N5CCN(c6ncccn6)CC5)c4c3=O)CC2C)c1 (stereo unspecified) do in these assays?
TDP1 cell noCPT: 14.6µM*; TDP1 inh: 3.6%; TDP1 cell CPT: 16.4µM*

What do the screens show for `COc1ccc(-c2ccc(C3C4C=CCCC4(C)C(=O)N3Cc3ccccc3)c(F)c2)cc1` (stereo unspecified)?
Giardia kill: 28.7; TDP1 inh: 3.2%

What do the screens show for `CCN(CC)C(=O)COc1ccc2c(-c3ccc(OC)cc3)cc(=O)oc2c1`?
Giardia kill: -5.7; ELG1 DNA repair: -20.5%; TDP1 cell noCPT: inconclusive; TDP1 inh: 79.4µM*; IL1B secr inh: -14.9; TDP1 cell CPT: inconclusive

Results for CCc1cccc2c1NC(=O)C2=O ?
Giardia kill: 1.6; TDP1 cell noCPT: -13.7%; IL1B secr inh: 27.5; TDP1 cell CPT: 19.0%

Screens (PubChem BioAssay)
